Data: ChEMBL document CHEMBL4888484, “Replenishing the malaria drug discovery pipeline: Screening and hit evaluation of the MMV Hit Generation Library 1 (HGL1) against asexual blood stage Plasmodium falciparum ,using a nano luciferase reporter read-out” (2022)
Out of some 150,000 compounds screened, about 540 (0.36%) showed an effect of 50% or more. Many of the other results were omitted from the sample, so strong results are more common in it than they were.

Tested on: Plasmodium falciparum
Test: Primary screen in NF54 nanoGlo assay, in single point, at 2uM, 72h; a lower Z score goes with more inhibition
Type: functional, Erythrocyte
Conditions: timepoint 72 hour

SMILES	% Inhibition [%]	Z score
COc1ccc(C2N[C@H](C(=O)O)Cc3c2[nH]c2ccccc32)cc1 (some centres undefined)	-14	2.25
Cc1nc(-c2ccccc2)cc(N2CCN(CCc3ccccc3)CC2)n1	0	0
CN1CCC(Oc2cc(NC(=O)c3cscn3)ccn2)CC1	-16	1.85
Clc1cccc(-c2ccc(CNC3CCCCC3)o2)c1	-9	1.31
C[C@@H](C(=O)Nc1ncc[nH]1)c1ccc2c(c1)[nH]c1ccc(Cl)cc12	69	-1.75
COc1ccc(-c2nn3c(N4CCN(CC=Cc5ccccc5)CC4)cc(C)nc3c2C)cc1OC	72	-3.65
Cc1cc(N2CCC(C)CC2)nc2ccc(NC(=O)c3cccnc3)cc12	18	-2.1
CC1CN(C(CNCc2cnn(C)c2)c2cccs2)CCO1 (centres undefined)	-9	0.92
Cn1nccc1/C=C1\CC2C3CCc4cc(O)ccc4C3CCC2(C)C1O (centres undefined)	54	-6.08
COc1ccccc1N1CCN(C(=O)[C@H](C)n2ccnc2)CC1	-19	2.94
COc1ccc(C(=O)C[n+]2nc(CNc3ccc(Br)cc3)n3c2CCCCC3)cc1	78	-12.51
COc1cc(C(=O)Nc2cccc(-c3nc(C)cc(=O)[nH]3)c2)ccc1OCc1cscn1	-2	0.29
CC(C)(C)CN1C[C@@H](NC(=O)COc2ccc3c(c2)OCO3)CC1=O	-1	0.23
OC1=Nc2c(ncn2-c2cc(F)cc(F)c2)[C@@H](c2cccnc2)C1	34	-3.88
CC(=O)c1cccc(NC(=O)N2CCCCCCC2)c1	2	-0.33
COc1ccc(CN2C(=O)c3cc(-c4ccc(OC)cc4)nn3C[C@@]2(C)C(=O)NCc2ccccc2)cc1	6	-0.96
OCc1ccnc(-c2cc(O)cc(CC[C@H]3CCCCN3)c2)c1	-3	0.48
CO[C@@H]1CO[C@H]2[C@@H]1OC[C@@H]2Nc1nccc(-c2ccc3c(c2)OCO3)n1	-2	0.19
O=C(CCn1nc2ccccn2c1=O)Nc1cnccc1Nc1ccc(F)cc1	-25	4.76
CC[C@@H](COc1ccccc1)NC(=O)CC1CCNCC1	9	-1.66
Cc1cc(N)n(-c2nc(-c3ccccc3)cc(=O)[nH]2)n1	35	0.14

SMILES	% Inhibition [%]	Z score
CCCCc1ccc(NCc2c[nH]c3ccccc23)cc1	1	-0.17
CCCc1cc(C(=O)N2C[C@@H]3CC[C@H]2CN(C(C)=O)C3)n(C)n1	3	-0.61
CCN(C(=O)c1cc(N)ccc1Cl)C(C)C	6	-0.81
COc1ccc(-c2cc3n(n2)C[C@@](C)(C(=O)NCc2ccccc2OC)N(c2cc(C)cc(C)c2)C3=O)cc1	9	-1.43
Cc1cc2c(=O)c(C(=O)c3ccncc3)cn(CC(=O)NC3CCCCC3)c2cc1F	-1	0.12
OC1CCN(Cc2ccc(CNc3ccc(F)cn3)cc2)CC1	-6	0.93
FC(F)(F)c1ccc(-c2nc(CN(Cc3ccccc3)Cc3ccccc3)cs2)cc1	0	0.08
Cc1cc(S(=O)(=O)N(CCN(C)C)C2CCN(C)CC2)c(C)o1	-16	1.43
CN(C)CCNS(=O)(=O)c1c[nH]c2c(Br)cccc12	31	-3.96
O=C(Nc1ccc(N2CCOCC2)cc1)[C@H]1CCN(c2cn[nH]c(=O)c2)C1	-14	1.91
Cc1cc2[nH]c(=O)[nH]c2cc1S(=O)(=O)NC1CCCCC1	-5	0.69
CN(CC(F)(F)F)C(=O)CN1C(=O)c2ccccc2C(C)(C)C1=O	2	-0.16
COCc1ncc(C)n1CC1CN(C(=O)CCc2ccccc2)C1	-10	1.37
Cc1cccc(Cn2c(C(=O)Nc3ccccc3)cc3cc(NC(=O)C4CCC4)ccc32)c1	13	-2.41
CN1CCCN(c2ccc(NC(=O)c3nn(-c4ccccc4)c(=O)c4ccccc34)cc2F)CC1	82	-6.28
CCc1cccc(Nc2nc3ccncc3n(C(C)C)c2=O)c1	1	-0.13
O=C(c1cccc(C(=O)N2CCN(C(c3ccccc3)c3ccccc3)CC2)c1)N1CCN(C(c2ccccc2)c2ccccc2)CC1	54	-11.5
CCOc1cc(C(c2c(C)n(C)n(-c3ccccc3)c2=O)c2c(C)n(C)n(-c3ccccc3)c2=O)ccc1OCc1ccccc1	75	-5.78
CCc1cc(C(=O)N2CCN(C/C=C/c3ccccc3)CC2)cc(=O)[nH]1	0	0.04
CN(CC(C)(CO)CO)C(=O)c1ccsc1	6	-0.9
CN1CCC(N(C)C(=O)c2ccccc2NC2CCCCC2)CC1	6	-1.03
